In PubChem BioAssay (NCATS) one finds Potency and outcome data, which are given here for seven compounds.

Each structure is given as a SMILES string. Results filed as inconclusive are left out. Calls of active or inactive are those of the source. The call rests on the fitted dose curve; in most records, active means well fitted curve in the direction sought with a large enough effect; inconclusive means small, poorly fitted or top-dose-only effect, or another doubt; inactive means no such curve, though single readings can be large; an effect the other way counts as inactive or inconclusive.

The test system of test [1] is Zika virus NS2B-NS3 protease (linked construct). Kind of test: Primary screen NINDS Rhodamine qHTS for Zika virus inhibitors (AID 1347160). Further: nearly all actives have a fitted effect of over 55% in size. In outline: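 In 10 mM Tris-HCl pH 8.0 containing 0.01% Tween 20, linked NS2B-NS3 protease (25 nM final) is exposed to test compounds for 15 min. Cleavage of 1.5 microM Rhodamine110 substrate is tracked by fluorescence over 15 min.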
(In general: qHTS replaces the single test concentration by a dilution series.)

Test [2] addresses Calcium and integrin-binding protein 1 (Homo sapiens) (UniProt Q99828). The experiment in a line: Primary qHTS for Identification of Calcium Integrin Binding Protein 1 (CIB1) Competitor (AID 1508620).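 Further: GST tagged CIB1 binding a fluorescein labelled alphaIIb integrin peptide tracer; top concentration of the series differs between compounds.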 In outline:
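Fluorescence polarization competition: GST-tagged CIB1 (1 uM final) preincubated with compound 15 min at room temperature, then FITC-labelled alphaIIb peptide (100 nM final) added. After 15 min at room temperature, polarization read at Ex 480/Em 540.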

A short description of test [3]: Primary qHTS for inhibitors of nuclear receptor binding SET domain protein 2 (NSD2) in an isogenic RCH-ACV NSD2 p.E1099K mutant (9B) (AID 1645876). Further: nearly all actives have a fitted effect of over 70% in size. Further: potency means the concentration at half of the fitted maximal effect.
Test [4] is described as follows: Primary qHTS for inhibitors of nuclear receptor binding SET domain protein 2 (NSD2) in an RCH-ACV wild type WT cells (2C) (AID 1645877). Further: nearly all actives have a fitted effect of over 70% in size. Further: potency means the concentration at half of the fitted maximal effect.
Test [5] deals with Phospholipid hydroperoxide glutathione peroxidase GPX4 (Homo sapiens) (UniProt P36969). The experiment in a line: Primary qHTS Assay for Inhibitors of Recombinant Selenoprotein Glutathione Peroxidase 4 (GPX4) (AID 1845192). Further: nearly all actives have a fitted effect of over 65% in size. The conditions noted are these: outcome: dose series up to 50 µM unless noted. In a few lines: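 GR-coupled assay: recombinant GPX4 preincubated 30 min with compound at room temperature; final 200 nM GPX4, 1 mM GSH, 0.5 mM cumene hydroperoxide, 0.5 mM NADPH, 100 nM GR, 0.01% BSA, pH 7.5 Tris. NADPH fluorescence (340/450 nm) read at 0 and 15 min.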
Sequence of Phospholipid hydroperoxide glutathione peroxidase GPX4 (Homo sapiens) (P36969 whole entry, looked up): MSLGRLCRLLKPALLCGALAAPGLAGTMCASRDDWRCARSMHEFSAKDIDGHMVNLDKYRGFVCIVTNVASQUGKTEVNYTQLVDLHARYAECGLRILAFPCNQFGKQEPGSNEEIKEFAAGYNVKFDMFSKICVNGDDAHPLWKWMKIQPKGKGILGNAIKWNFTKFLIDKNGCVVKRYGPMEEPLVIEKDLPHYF

Test [6] has as its target Luciferin 4-monooxygenase (Photinus pyralis) (UniProt P08659). Kind of test: Primary firefly luciferase (FLuc) qHTS assay for identification of artifact compounds. (AID 1845220). Further: nearly all actives have a fitted effect of over 60% in size. Further: potency means the concentration at half of the fitted maximal effect. In a few lines: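 Enzymatic FLuc inhibition assay: compounds pre-exposed to luciferin/ATP (10 uM each) for 15 min, then purified P. pyralis enzyme at 10 nM added. Read-out: luminescence at 5 min.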

For test [7], the system named is C33A. Kind of test: Primary qHTS to identify gynecologic anti-cancer compounds using libraries of approved drugs and bioactive compounds (AID 1345084). Further: nearly all actives have a fitted effect of over 55% in size. The conditions noted are these: Gynecologic cancer cell panel viability, ATPlite luminescence, 48 h; series mostly up to 57.5 µM. In a few lines:
(§1)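 Cytotoxicity screen measuring ATP content by luciferase luminescence. Each compound is applied at five concentrations for 48 h at 37 C with 5% CO2.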

The subject of test [8] is CASKI. The test is described as above. The conditions noted are these: Gynecologic cancer cell panel viability, ATPlite luminescence, 48 h; series mostly up to 57.5 µM. In a few lines:
as §1
On the technique in general: ATP-based viability assays read luminescence as a measure of living cells.

Test [9] has as its system Es-2. The test is described as above. Conditions: Gynecologic cancer cell panel viability, ATPlite luminescence, 48 h; series mostly up to 57.5 µM. In a few lines: as §1
Test [10] relates to HeLa. Described as above. Conditions: Gynecologic cancer cell panel viability, ATPlite luminescence, 48 h; series mostly up to 57.5 µM. In outline:
as §1

For test [11], the system named is JEG-3. The test is described as above. Conditions: Gynecologic cancer cell panel viability, ATPlite luminescence, 48 h; series mostly up to 57.5 µM. In outline:
as §1

Test [12] deals with OV90. Described as above. The conditions noted are these: Gynecologic cancer cell panel viability, ATPlite luminescence, 48 h; series mostly up to 57.5 µM. In a few lines:
as §1

In test [13] the test system is Tov112D. The description is as above. Conditions: Gynecologic cancer cell panel viability, ATPlite luminescence, 48 h; series mostly up to 57.5 µM. In outline: as §1
The nature of test [14]: P-glycoprotein substrates identified in KB-8-5-11 adenocarcinoma cell line, qHTS therapeutic library screen (AID 1346987). Further: potency means the concentration at half of the fitted maximal effect; nearly all actives have a fitted effect of over 65% in size. In a few lines: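 KB-8-5-11: colchicine-selected sub-line of KB-3-1 over-expressing P-gp; assay medium lacked colchicine. 72 h drug exposure at 37 degree C, CellTiter-Glo.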
Test [15] deals with Zika virus NS2B-NS3 protease (unlinked complex). The experiment in a line: Primary screen GU Rhodamine qHTS for Zika virus inhibitors: Unlinked NS2B-NS3 protease assay (AID 1347159). Further: nearly all actives have a fitted effect of over 60% in size. Further: potency means the concentration at half of the fitted maximal effect. In outline:
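Percent inhibition derives from the 15-min fluorescence change (ex 480, em 540 nm), normalized to no-enzyme and no-inhibitor wells. Reactions contained 25 nM NS2B-NS3 complex and 1.5 microM substrate in 10 mM Tris-HCl pH 8.0.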

Test [16] deals with Glutathione peroxidase 1 (Homo sapiens) (UniProt P07203). The experiment in a line: Primary qHTS Assay for Inhibitors of Recombinant Selenoprotein Glutathione Peroxidase 1 (GPX1) (AID 1845191). Further: nearly all actives have a fitted effect of over 65% in size. In a few lines:
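GR-coupled assay: compounds preincubated 30 min at room temperature with GPX1, then reaction started with CHP; final 10 nM GPX1, 1 mM GSH, 0.5 mM CHP, 0.5 mM NADPH, 100 nM GR, 0.01% BSA, pH 7.5 Tris buffer. NADPH fluorescence (340/450 nm) read at 0 and 15 min.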

Test [17] relates to Nanoluciferase (engineered Oplophorus gracilirostris luciferase). Kind of test: Primary Nanoluciferase (NLuc) qHTS assay for identification of artifact compounds. (AID 1845222).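 Further: NLuc secreted into diluted conditioned medium of S16 cells.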 In outline:
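S16 cell supernatant NLuc, 1:55; cpds qHTS; 15 min RT dark; Nano-Glo substrate 1:100, 5 min; luminescence; Hill fit of % inhibition.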

Test [18] deals with Hek293T. Kind of test: Primary qHTS to identify gynecologic anti-cancer compounds using libraries of approved drugs and bioactive compounds (AID 1345084). Further: nearly all actives have a fitted effect of over 55% in size. Conditions: Gynecologic cancer cell panel viability, ATPlite luminescence, 48 h, control line for the selectivity index; series mostly up to 57.5 µM. In a few lines:
as §1

Test [19] is described as follows: Primary fluorescence-based thiol-reactive (MSTI) qHTS assay for identification of artifact compounds. (AID 1845221). Further: nearly all actives have a fitted effect of over 65% in size. Further: potency means the concentration at half of the fitted maximal effect. In a few lines:
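Curve-fitted percent inhibition (4-parameter Hill) derived from fluorescence, Ex 525/Em 598 nm, scaled with Acetyl-MSTI and MSTI; 1 h incubation at room temperature.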

Sequence of Glutathione peroxidase 1 (Homo sapiens) (P07203 whole entry, looked up): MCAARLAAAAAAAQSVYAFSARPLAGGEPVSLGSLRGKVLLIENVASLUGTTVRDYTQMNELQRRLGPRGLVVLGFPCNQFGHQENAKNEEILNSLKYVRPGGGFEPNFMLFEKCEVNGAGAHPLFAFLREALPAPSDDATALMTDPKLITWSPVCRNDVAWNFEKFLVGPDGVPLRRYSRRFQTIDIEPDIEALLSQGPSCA
Sequence of Calcium and integrin-binding protein 1 (Homo sapiens) (Q99828 whole entry, looked up): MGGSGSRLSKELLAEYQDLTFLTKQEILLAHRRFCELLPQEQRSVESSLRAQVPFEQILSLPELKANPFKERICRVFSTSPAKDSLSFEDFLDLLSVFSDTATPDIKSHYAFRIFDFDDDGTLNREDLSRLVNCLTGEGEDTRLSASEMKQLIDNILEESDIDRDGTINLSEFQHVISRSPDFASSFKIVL

Take `CC[C@H](C)[C@H]1O[C@]2(CC[C@@H]1C)C[C@@H]1C[C@@H](C/C=C(\C)[C@@H](O[C@H]3C[C@H](OC)[C@@H](O[C@H]4C[C@H](OC)[C@@H](O)[C@H](C)O4)[C@H](C)O3)[C@@H](C)/C=C/C=C3\CO[C@@H]4[C@H](O)C(C)=C[C@@H](C(=O)O1)[C@]34O)O2`: the Potency entry in [1], in [5], in [6], in test [7], in test [8] and in test [9] was “inactive” each time. For the same compound, the Potency entry in test [10], in [11], in test [12] and in [13] was “inactive” throughout. Also, the outcome in [2] was inactive. Besides, the Potency in [3] is 20.5 µM (active); in [4], 9.16 µM (active).

Consider `c1ccc(-c2cnc(Nc3ccc(OCCN4CCCC4)cc3)s2)cc1`, for which the Potency in test [14] is 16.4 µM (active); in [3], 9.16 µM (active); in test [4], 9.16 µM (active); in test [6], 23.9 µM (active). Further, the Potency entry in test [15], in test [1], in [16], in test [5], in [17] and in test [7] was “inactive” each time. The Potency result in test [8], in test [9], in [10], in test [18], in [11] and in test [13] was “inactive” in each case. Moreover, in test [2], the result was inactive.

For the compound `COc1ccccc1-c1c[nH]c2ncc(-c3cncc(C(=O)N(C)C)c3)cc12`, the Potency result in [15], in test [1], in test [16], in [5], in test [6] and in test [19] was “inactive” each time. For the same compound, the Potency result in test [7], in [8], in test [9], in [11] and in test [12] was “inactive” in each case. For the same compound, the result in [2] was inactive.

For `COc1cccc(NC[C@@H](O)Cn2c3ccc(Br)cc3c3cc(Br)ccc32)c1`, the Potency in test [14] was 23.1 µM (active); in test [15], 44.7 µM (active). Moreover, the outcome in [2] was inactive. Also, the Potency result in test [5], in [6], in test [17], in test [7], in [8] and in test [9] was “inactive” in each case. Moreover, the Potency entry in test [18], in test [11] and in test [13] was “inactive” throughout.

Take `CO[C@@H]1[C@@H](O[C@H]2O[C@@H](C)[C@H](O[C@@H]3C[C@](C)(O)[C@H](O)[C@@H](C)O3)[C@@H](N(C)C)[C@@H]2O)[C@@H](CC=O)C[C@@H](C)[C@@H](O[C@H]2CC[C@H](N(C)C)[C@H](C)O2)/C=C/C=C/C[C@@H](C)OC(=O)C[C@H]1O`: the Potency entry in test [15], in test [3], in [16], in test [5], in test [6] and in [19] was “inactive” each time. The Potency result in test [17], in test [7], in test [8], in [9], in test [10] and in [18] was “inactive” throughout. Further, the Potency result in [11], in test [12] and in [13] was “inactive” throughout. The result in [2] was inactive.

In the case of `C=C(C(=O)O)C1CC2=C(C)C(=O)CC2C(C)CC1O` (stereo not drawn), the Potency result in test [1], in [16], in test [5], in [6], in test [17] and in [7] was “inactive” throughout. Also, the Potency result in test [8], in test [10] and in test [13] was “inactive” each time. For the same compound, the result in test [2] was inactive. Besides, the Potency in test [3] is 11.5 µM (active); in test [4], 5.78 µM (active); in [19], 26.7 µM (active).

For the compound `CCCCC(=O)N(Cc1ccc(-c2ccccc2-c2nn[nH]n2)cc1)C(C(=O)O)C(C)C` (stereo not drawn), the Potency result in test [15], in test [1], in test [3], in test [4], in test [5] and in test [6] was “inactive” throughout. Also, the Potency result in test [19], in test [7], in test [8], in test [9], in [10] and in test [18] was “inactive” each time. The Potency result in test [11], in test [12] and in [13] was “inactive” in each case.
